Experimental data reported in PubChem BioAssay (EPA / NIEHS).
Where “and” joins values, the source holds several entries; their conditions need not be identical. Equal values may be shown once. Some compounds were tested as several samples or in several runs, with calls that do not always agree. Calls of active or inactive are those of the source. The calls were made as follows: active = hit-call score of the fitted dose curve at least 0.9, where 1 is the maximum; inactive = score below 0.9.

The molecules below were run on Tumor necrosis factor (Homo sapiens) (UniProt P01375) (assay: BSK_BT_xTNFa: BioMAP Diversity Plus: BT Assay for Tumor necrosis factor alpha (TNF-alpha) Biomarker Activity (AID 2284230)). Conditions: primary human B cells with PBMC.
Description: BSK_BT is a cell-based, multiplexed-readout assay that uses B cell and peripheral blood mononuclear cells, a human vascular primary cell co-culture, with measurements taken at 24 hours after chemical dosing in a microplate: 96-well plate.BSK_BT_xTNFa is an assay component of the BSK_BT assay. It measures secreted TNF-alpha related to regulation of gene expression using LumineX xMAP technology.Data from the assay component BSK_BT_xTNFa was analyzed at the endpoint, BSK_BT_xTNFa, in the positive analysis fitting direction relative to DMSO as the negative control and baseline of activity. Using a type of cytokine quantitation reporter, gain or loss-of-signal activity can be used to understand protein changes. To generalize the intended target to other relatable targets, this assay endpoint is annotated to the 'cytokine' intended target family, where the subfamily is 'inflammatory factor'.
The levels of cell surface (or secreted, indicated by the prefix "s") biomarker endpoints were measured by ELISA. Overt cytotoxicity to cells in confluent adherent cultures (all systems other than the BT system) was assessed by measuring total protein levels using sulforhodamine B (SRB) staining in parallel cultures at the time of biomarker measurements, indicated as SRB endpoints. For proliferation assays for adherent cell types, individual cell types are cultured at sub-confluence and relative cell numbers quantified by SRB staining at time points optimized for each system (48 h: 3C and CASM3C systems; 72 h: BT and HDF3CGF systems; 96 h: SAg system). SRB was performed by staining cells with 0.1% SRB after fixation with 10% TCA and reading wells at 560 nm.Viability and proliferation of PBMC (T cells) was quantified by Alamar Blue reduction for the SAg and BT systems. For PBMC viability (referred to as PBMC Cytotoxicity within the assay endpoint names), cells were plated (75,000/well in a 96-well plate) and then chemical samples added for 1 h before addition of activators, SEB and TSST-1 (20 ng/mL final concentration each). Cells were incubated for 90 h. Then, Alamar Blue (20 uL/well) (Invitrogen, Cat DAL1100) was added for 6 h, and the plates were read with a fluorescence microplate reader at 546/580 nm (excitation/emission). For PBMC proliferation, cells were plated and activated as above but incubated for only 16 h prior to addition of Alamar Blue. Plates were read after 6 h.

Chain of Tumor necrosis factor (Homo sapiens) (P01375 whole entry, looked up): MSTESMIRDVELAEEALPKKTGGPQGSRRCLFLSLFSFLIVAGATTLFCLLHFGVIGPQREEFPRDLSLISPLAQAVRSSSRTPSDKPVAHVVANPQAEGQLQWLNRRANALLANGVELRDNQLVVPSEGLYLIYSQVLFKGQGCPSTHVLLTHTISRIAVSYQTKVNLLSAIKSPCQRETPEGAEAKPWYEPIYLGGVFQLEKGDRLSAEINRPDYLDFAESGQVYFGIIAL

Row | SMILES | outcome | AC50
1 | Brc1nc2ccccc2s1 | inactive | 
2 | Nc1cc([N+](=O)[O-])cc(Cl)c1O | inactive | 
3 | C[Si](Cl)(Cl)CCC(F)(F)C(F)(F)C(F)(F)C(F)(F)C(F)(F)C(F)(F)F | inactive | 3.33 µM (active)
4 | CCN(CC)c1ccc(C=O)cc1 | inactive | 
5 | C=CC(=O)OCC(F)(F)C(F)(F)C(F)(F)COC(=O)C=C |  | 8.9 µM (active) and 9.3 µM (active)
6 | NC(=O)C(F)(F)C(F)(F)C(F)(F)C(F)(F)C(F)(F)C(F)(F)C(F)(F)F | inactive | 
7 | OCC(F)(F)C(F)(F)C(F)(F)C(F)(F)C(F)(F)C(F)(F)CO | inactive | 
8 | O=C(F)C1(F)C(F)(F)C(F)(F)C(F)(F)C(F)(F)C1(F)F | inactive | 
9 | O=C(O)CCC(F)(F)C(F)(F)C(F)(F)F | inactive | 
10 | CNS(=O)(=O)C(F)(F)C(F)(F)C(F)(F)C(F)(F)C(F)(F)C(F)(F)C(F)(F)C(F)(F)F | inactive | 44.9 µM (active)
11 | NC(=O)C(F)(F)C(F)(F)C(F)(F)C(F)F | inactive | 
12 | OCC(O)CC(F)(F)C(F)(F)C(F)(F)C(F)(F)F (stereo not given) | inactive | 0.153 µM (active)
13 | O=C(O)C(F)(F)C(F)(F)C(F)(F)OC(F)(F)F | inactive | 
14 | CCN(CCO)S(=O)(=O)C(F)(F)C(F)(F)C(F)(F)C(F)(F)C(F)(F)C(F)(F)C(F)(F)C(F)(F)F |  | 21.7 µM (active) and 30 µM (active)
15 | O=C1C=CC(=O)N1c1ccc(Cc2ccc(N3C(=O)C=CC3=O)cc2)cc1 |  | 4.89 µM (active)
16 | CC(C)(C)c1cc(CCC(=O)NCCCCCCNC(=O)CCc2cc(C(C)(C)C)c(O)c(C(C)(C)C)c2)cc(C(C)(C)C)c1O | inactive | 
17 | O=S(=O)(Cl)C(F)(F)C(F)(F)C(F)(F)C(F)(F)C(F)(F)C(F)(F)C(F)(F)C(F)(F)F | inactive | 15.9 µM (active)
18 | Cc1cc(O)c(C(C)(C)C)cc1C(C)(C)C |  | 33.3 µM (active)

Row | SMILES | outcome | AC50
19 | O=C1c2c(O)ccc(Nc3ccc(CCO)cc3)c2C(=O)c2c([N+](=O)[O-])ccc(O)c21 | inactive | 
20 | CCN(CC)c1ccc(C=O)c(O)c1 | inactive | 
21 | FC(F)(F)C(F)(F)C(F)(F)C(F)(F)C(F)(F)C(F)(F)CC[Si](Cl)(Cl)Cl | inactive | 
22 | O=C(O)C(F)(F)C(F)(F)C(F)(F)OC(F)(C(F)(F)F)C(F)(F)F | inactive | 
23 | NC(=O)C(F)(F)C(F)(F)C(F)(F)C(F)(F)C(N)=O | inactive | 0.221 µM (active)
24 | CO[Si](C)(CCC(F)(F)C(F)(F)C(F)(F)C(F)(F)C(F)(F)C(F)(F)F)OC | inactive | 
25 | O=C(Cl)C(F)(F)C(F)(F)C(F)(F)C(F)(F)C(F)(F)C(F)(F)F | inactive | 
26 | C=CC(=O)OCC(F)(F)C(F)(F)C(F)(F)C(F)(F)C(F)(F)C(F)(F)C(F)(F)C(F)F |  | 35.1 µM (active) and 6.23 µM (active)
27 | CCOC(=O)CC(=O)C(F)(F)C(F)(F)F | inactive | 
28 | O=C(O)C(F)(F)C(F)(F)C(F)(F)C(=O)O | inactive | 
29 | COC(F)(C(F)F)C(F)(F)F (stereo not given) | inactive | 
30 | FC(F)(F)C(F)(F)C(F)(F)CC1CO1 (stereo not given) | inactive | 
31 | CCN(CC)c1ccc(N=Nc2ccccc2)cc1 |  | 31 µM (active)
32 | OCC(F)(F)C(F)(F)C(F)(F)CO | inactive | 
33 | C=C(C)C(=O)OCC(F)(F)C(F)(F)C(F)(F)C(F)F | inactive | 
34 | NS(=O)(=O)C(F)(F)C(F)(F)C(F)(F)C(F)(F)C(F)(F)C(F)(F)F | inactive | 
35 | NCC(F)(F)C(F)(F)C(F)(F)C(F)(F)C(F)(F)C(F)(F)F | inactive | 
